Screening data from PubChem.
APOBEC3A inh: inhibitors of human APOBEC3A DNA deaminase | 330,000 tested, 0.41% active | inhibition, % at 20 µM | P31941 | AID 493011 | recombinant A3A, FAM/TAMRA ssDNA deamination fluorescence;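 active means at least 40% inhibition at 20 µM here, with at most 30% in a related deaminase screen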
Target sequence (P31941 whole entry, looked up): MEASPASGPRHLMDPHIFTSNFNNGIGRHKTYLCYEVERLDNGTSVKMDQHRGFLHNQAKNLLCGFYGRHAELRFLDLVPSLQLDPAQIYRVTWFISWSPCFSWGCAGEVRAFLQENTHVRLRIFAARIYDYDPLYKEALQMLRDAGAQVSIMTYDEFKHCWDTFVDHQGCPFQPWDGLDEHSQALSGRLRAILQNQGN
APOBEC3G inh: APOBEC3G (human) deaminase inhibition. Q9HC16. recombinant A3G, ssDNA deamination FAM/TAMRA fluorescence. inhibition, % at 20 µM. 330,000 tested, 0.28% active;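 active means inhibition of at least 40% at 20 µM, with no more than 30% in the related APOBEC3A deaminase screen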
Target sequence (Q9HC16 whole entry, looked up): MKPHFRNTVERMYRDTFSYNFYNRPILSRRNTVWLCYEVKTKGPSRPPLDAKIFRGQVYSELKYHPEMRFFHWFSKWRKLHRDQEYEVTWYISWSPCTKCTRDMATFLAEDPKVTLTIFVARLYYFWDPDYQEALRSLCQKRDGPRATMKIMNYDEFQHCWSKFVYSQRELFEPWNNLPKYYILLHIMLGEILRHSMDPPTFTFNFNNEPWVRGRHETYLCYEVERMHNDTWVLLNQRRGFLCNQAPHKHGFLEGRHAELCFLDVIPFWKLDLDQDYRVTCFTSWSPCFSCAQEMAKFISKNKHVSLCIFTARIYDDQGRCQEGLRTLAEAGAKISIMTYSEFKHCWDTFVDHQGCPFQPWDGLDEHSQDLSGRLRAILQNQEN
NTR1 ag: agonists of human neurotensin receptor NTR1; activation, % at 20 µM; P30989; NTR1-U2OS beta-arrestin-GFP spot imaging, agonist mode; 330,000 tested, 0.17% active;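 active means activation at or above 40% of the spot to cytoplasm intensity ratio, with at least 20 cells analyzed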
AHR act: activators of human aryl hydrocarbon receptor; AHR-responsive luciferase reporter cells, luminescence; AID 2796; 320,000 tested, 2.5% active; P35869; activation, % at 5 µM; in the data active means activation above about 47%
AHR act cf: confirmation of human aryl hydrocarbon receptor activators; human cells, AHR-responsive luciferase reporter, luminescence; activation, % at 9 µM; 2,300 tested, 87% active; shares compounds with AHR act; in the data active means activation above about 49%;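 further: HepG2 hepatoma cells carrying a DRE-driven firefly luciferase reporter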
PXR act counter: PXR activation, counter-screen for AHR activators | cell-based PXR reporter, luciferase luminescence | activation, % at 11.6 µM | 2,300 tested, 88% active | shares compounds with AHR act; in the data active means activation above about 11%;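 further: human hepatoma DPX-2 cells expressing full-length human PXR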
A number is an active result; . = inactive; / = not tested or not shown. This is a sample that favours compounds with a hit; in the whole collection about 3.2% have one here.

SMILES	APOBEC3A inh	APOBEC3G inh	NTR1 ag	AHR act	AHR act cf	PXR act counter
Cn1nc(C(=O)OCC(=O)Nc2sccc2C(N)=O)c2ccccc2c1=O	.	.	.	.	/	/
O=C(NCCc1ccccn1)c1c(-c2ccsc2)sc2ccccc12	.	.	.	128.0	92.2	160.9
Cc1nnc(Nc2ccc3c(c2)OCO3)c2ccccc12	.	.	.	84.5	105.2	160.5
CCOC(=O)Cc1csc(NS(=O)(=O)c2ccc([N+](=O)[O-])cc2)n1	.	.	.	.	/	/
COc1ccc2[nH]c3c(N4CC(C)OC(C)C4)ncnc3c2c1 (configuration not stated)	.	.	.	126.1	94.0	21.9
O=C(N/N=C\c1ccccc1)c1ccccc1-n1cccc1	.	.	.	92	111	38
CCCOc1ccccc1NC(=O)c1ccc(N)cc1	.	.	.	101.5	117.2	46.8
Cc1cc(C)n2nc(-c3ccc(Br)cc3)cc2n1	.	.	.	134.2	96.5	29.9
COc1ccc(CN2CCN(Cc3ccc4cc(F)ccc4n3)CC2CCO)c(C)c1C (configuration not stated)	.	.	.	.	/	/
Cc1cc(NC(=O)CSc2ncccc2C(=O)O)no1	.	.	.	.	/	/
c1ccc(Nc2nc(-c3ccccc3)nc3ccccc23)cc1	.	.	.	.	/	/
CSc1ccc(-c2cc(=O)c3ccccc3o2)cc1	.	.	.	.	/	/
CCOc1ccc(OCCn2c(=S)[nH]c3ccccc32)cc1	.	.	.	/	/	/
O=C(Nc1cc([N+](=O)[O-])ccc1Cl)c1ccc2c(c1)OCO2	.	.	.	106	100	23
CCOC(=O)c1cnn(-c2ccccn2)c1N	.	.	.	.	/	/
Cc1nc2cc(-c3ccc(Cl)cc3)nn2c(NCCN(C)C)c1C	.	.	.	113.5	101.9	14.5
C/C(=N\NC(=O)c1ccccc1-n1cccc1)C1CC1	.	.	.	98	.	.
CCc1ccc(NS(=O)(=O)c2c(C(=O)N3CCCCCC3)c(C)n(C)c2C)cc1	.	.	.	.	/	/
c1ccc(Nc2nc(-c3cccnc3)cs2)nc1	.	.	.	166	74	41
COc1ccc(S(=O)(=O)NCC(=O)NCCc2ccc(OC)c(OC)c2)cc1	.	.	.	.	/	/
c1ccc(Nc2nc(-c3cccs3)cs2)nc1	.	.	.	117	155	23
Clc1ccc(-c2cn3cc(Br)ccc3n2)cc1Cl	.	.	.	90.5	136.6	15.8
Oc1ccc(-c2csc(Nc3ccccn3)n2)c(O)c1	.	.	.	169	103	15
Cc1ccc2nc(-c3cccc(NC(=O)c4ccco4)c3)[nH]c2c1	.	.	.	91	92	16
O=C(c1ccc(Cl)cc1)c1oc2ccccc2c1CS(=O)c1ccc(Cl)cc1 (configuration not stated)	.	.	.	.	/	/
SMILES	APOBEC3A inh	APOBEC3G inh	NTR1 ag	AHR act	AHR act cf	PXR act counter
CCOc1ccc(C(=O)NCc2ccco2)cc1Cl	.	.	.	.	/	/
CN1CCN(Cn2cc(/C=C/C(=O)c3ccccc3)c3ccccc32)CC1	.	.	.	85.7	110.0	47.0
CC(=O)N1CCN(C(=O)c2oc3ccccc3c2C)CC1	.	.	.	.	/	/
c1ccc2oc(C3=NNC(=NC4CC4)SC3)cc2c1	.	.	.	137	.	16
CS(=O)(=O)c1cnc(-c2ccccc2)nc1-c1ccccc1Cl	.	.	.	.	/	/
Cc1ccccc1/C=N/Nc1ncnc2nc[nH]c12	.	.	.	.	/	/
CCOc1ccc(Nc2n[nH]c(=S)s2)cc1	.	.	.	.	/	/
O=C(NC(=S)Nc1ccccc1N1CCCC1)c1cccc(F)c1	.	.	.	80	91	43
CC(=O)Nc1nc(C)c(-c2csc(Nc3ccccn3)n2)s1	.	.	.	116	108	32
COc1ccc(/C=N/OC(=O)c2ccc(Cl)cc2)c(Cl)c1OC	.	.	.	.	/	/
O=C(C[n+]1cc(Br)cc2ccccc21)c1ccc(Br)cc1	.	.	.	101	112	30
O=C(Nc1ccccc1C(F)(F)F)N1CCN(c2ccccn2)CC1	.	.	.	.	/	/
COc1ccc(OC)c(NC(=O)NCCc2c[nH]c3ccccc23)c1	.	.	.	/	/	/
Clc1cccc(/C=N\Nc2nccs2)c1	.	.	.	117	122	37
O=C(/C=C/c1ccco1)NC(=S)Nc1cc(-c2nc3ccccc3s2)ccc1Cl	/	/	/	.	/	/
Fc1ccc(/C=N/Nc2ncnc3nc[nH]c23)cc1F	.	.	.	103.3	64.5	32.4
O=C(NNC(=O)c1ccccc1O)c1cccc(Br)c1	.	.	.	.	/	/
Cc1ccc([N+](=O)[O-])cc1NC(=O)c1ccccc1	.	.	.	.	/	/
COc1ccc(S(=O)(=O)N(C)C)cc1NC(=O)c1ccc(OCC(=O)N2CCOCC2)c(OC)c1	.	.	.	.	/	/
c1ccc(-c2ccc(-c3nc(-c4cccnc4)no3)cc2)cc1	.	.	.	.	/	/
COc1ccc(OCC(=O)Nc2cc3oc4ccccc4c3cc2OC)cc1	.	.	.	.	/	/
Cn1cccc1CNCC(O)c1ccccc1 (configuration not stated)	.	.	.	.	/	/
CC1CN(C(=O)COc2coc(CN3CCc4ccccc4C3)cc2=O)CC(C)O1 (configuration not stated)	.	.	.	.	/	/
CCc1ccc(-c2csc(-c3c[nH]c4ccccc34)n2)cc1	.	.	.	87.1	123.7	28.8
Clc1nc2ccccc2cc1/C=N/Nc1nc2ccccc2[nH]1	.	.	.	83.0	73.2	20.6
SMILES	APOBEC3A inh	APOBEC3G inh	NTR1 ag	AHR act	AHR act cf	PXR act counter
[O-][n+]1c2ccccc2c2n1CCN1CCOC21c1ccc(Cl)cc1 (configuration not stated)	.	.	.	80	118	65
COc1ccc(NC(=O)c2cnn(-c3ccccc3)c2C)cc1	.	.	.	.	/	/
CCCCN(CC)C(=O)CSc1nc2n[nH]c(C)c2c(=N)n1-c1cccc(C)c1	.	.	.	86	.	147
CNC(=O)/C(C#N)=C/c1c(N(Cc2ccccc2)Cc2ccccc2)nc2ccccn2c1=O	.	.	.	.	/	/
CCOc1ccccc1NC(=O)c1ccc2nccnc2c1	.	.	.	82.8	108.7	/
CCCCn1nc(NC(=O)CC)c2cc3cc(OC)ccc3nc21	.	.	.	.	/	/
NNc1nc(-c2ccccc2)cs1	.	.	.	80	82	27
Cc1cccc2cc(C#N)c(NCCCn3ccnc3)nc12	.	.	.	92.2	67.4	33.3
CC(C)CCNC(=O)c1onc(CSc2nc3ccccc3[nH]2)c1C(=O)NCCC(C)C	.	.	.	.	/	/
COC(=O)c1ccccc1NC(=O)c1cc[n+]([O-])cc1	.	.	.	.	/	/
CC(=O)NCCc1nc2cc(NC(=O)COc3ccc(C)cc3)ccc2n1C	.	.	.	.	/	/
O=c1[nH]c(/C=C/c2ccccn2)nc2ccccc12	.	.	.	.	/	/
CN(C)CCN(Cc1ccc(Cl)cc1)c1ccccn1	.	.	.	.	/	/
